The supplement of paper PMC7156485
± gives the standard deviation of the averaged measurements.

Columns and labels:
Conditions in all cases: concentration: 10 µM; 24 h
HCC1569 [1] = test: cell number relative to DMSO (% of DMSO); higher = more cells (less growth inhibition / toxicity)
Method in brief: (§1)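 HCC1569 and TDF cells were seeded at 800 per well in 384-well plates in RPMI with 10% FBS and treated with compounds at 10 µM for 24 h at 37 °C, in triplicate. After fixation in 3.7% formaldehyde, cells were stained with a rabbit anti-H1.0 antibody, an AlexaFluor 647 secondary and DAPI, and six fields per well were imaged at ×10. H1.0 nuclear intensity or cell number is given as percent of the plate control, using the median of replicates, with HCC1569 values smoothed for positional effects.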

TDF [2] = test: as above
Method in brief: as §1

TDF [3] = test: H1.0 immunofluorescence intensity relative to DMSO (% of DMSO); higher = stronger H1.0 induction, active = 120 or more
Method in brief: as §1

HCC1569 [4] = test: H1.0 immunofluorescence intensity relative to DMSO (% of DMSO); higher = stronger H1.0 induction, active = 140 or more
Method in brief: as §1
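Throughout, for H1.0 immunofluorescence intensity relative to DMSO: TDF is a line of transformed human dermal fibroblasts of mesenchymal origin.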
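Throughout, for cell number relative to DMSO: TDF denotes transformed human dermal fibroblasts of mesenchymal origin.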

Row | SMILES | cell number (HCC1569 [1]) | cell number (TDF [2]) | H1.0 immunofluorescence intensity (TDF [3]) | H1.0 immunofluorescence intensity (HCC1569 [4])
1 | C[N+](C)(C)CCCCCC[N+](C)(C)C.[Br-].[Br-] [Hexamethonium bromide] | 104 | 103 | 98.5 (inactive) | 102 (inactive)
2 | O=C(c1ccc(F)cc1)C1CCN(CCn2c(=O)[nH]c3ccccc3c2=O)CC1 [Ketanserin] | 101 | 105 | 91.7 (inactive) | 117 (inactive)
3 | O=C1OC(C(O)CO)C(O)=C1O (stereo not given) [Ascorbic acid] | 100 | 103 | 94 (inactive) | 95.2 (inactive)
4 | Cl.NC(N)=NC(N)=Nc1cccc(Cl)c1 [1-(m-Chlorophenyl)-biguanide hydrochloride] | 102 | 97.2 | 93.4 (inactive) | 97.1 (inactive)
5 | O=C1Cc2c([nH]c3ccc(Br)cc23)-c2ccccc2N1 [Kenpaullone] | 76.3 ± 6.3 | 93.1 ± 3.2 | 91.6 (inactive) | 101 (inactive)
6 | CC(=O)NC(CSCC=C(C)CCC=C(C)CCC=C(C)C)C(=O)O (stereo not given) [Acetyl-farnesyl-cysteine] | 100 | 104 | 97.2 (inactive) | 96.3 (inactive)
7 | CC(C)C1CCC(C(=O)NC(Cc2ccccc2)C(=O)O)CC1 (stereo not given) [Nateglinide] | 105 | 112 | 96.1 (inactive) | 102 (inactive)
8 | COc1cc2nc(N3CCN(C(=O)C4COc5ccccc5O4)CC3)nc(N)c2cc1OC (stereo not given) [Doxazosin] | 96.5 | 107 | 100 (inactive) | 113 (inactive)
9 | O=c1onc2n1-c1cc(Br)ccc1OC2 | 97.4 | 104 | 94 (inactive) | 96 (inactive)
10 | c1ccc(C2CN3CCSC3=N2)cc1 (stereo not given) [Levamisole] | 98.3 | 94.6 | 102 (inactive) | 92.1 (inactive)
11 | COc1ccc(-c2ccc(N)[n+](CCCC(=O)O)n2)cc1.[Br-] | 105 | 97.9 | 96.2 (inactive) | 103 (inactive)
12 | O=c1cc(-c2ccc(O)c(O)c2)oc2cc(O)cc(O)c12 [Luteolin] | 74.6 ± 15 | 62.6 ± 57 | 124 (active) | 120 (inactive)
13 | CCCCN1CCC(COC(=O)c2cc(Cl)c(N)c3c2OCCO3)CC1.Cl | 102 | 108 | 97.7 (inactive) | 104 (inactive)
14 | O=C(O)C=Cc1ccc(Cn2ccnc2)cc1 [Ozagrel] | 100 | 101 | 93.8 (inactive) | 104 (inactive)
15 | O=C(COc1ccc(Cl)cc1)NC1CCC(NC(=O)COc2ccc(Cl)cc2)CC1 (stereo not given) | 104 | 100 | 90.5 (inactive) | 92.9 (inactive)
16 | Cc1nc(C(=O)N2CCC[C@H]2Cc2nnc(-c3ccccc3)o2)c(-c2ccccc2F)s1 | 96.3 | 113 | 97.5 (inactive) | 95.5 (inactive)
17 | CN(C)CCCN1c2ccccc2Sc2ccccc21.Cl [Promazine hydrochloride] | 103 | 107 | 118 (inactive) | 110 (inactive)
18 | CCC(NC(C)C)C(O)c1ccc(O)c2[nH]c(=O)ccc12.Cl (stereo not given) [Procaterol.HCl] | 101 | 105 | 83.2 (inactive) | 112 (inactive)
19 | Clc1ccc2c(c1)C(N1CCNCC1)=Nc1ccccc1O2 [Amoxapine] | 99.54 ± 0.74 | 99.9 ± 2.6 | 99.7 (inactive) | 108 (inactive)
20 | Cn1ccnc1 [1-Methylimidazole] | 103 | 105 | 97.4 (inactive) | 98.9 (inactive)
21 | C[N+](C)(C)CCOC(=O)CCC(=O)OCC[N+](C)(C)C.O.O.[Cl-].[Cl-] | 103 | 104 | 92.5 (inactive) | 102 (inactive)
22 | Nc1nc(=O)c2ncn(COC(CO)CO)c2[nH]1 [Ganciclovir] | 105 ± 4 | 99.6 ± 5.2 | 95.2 (inactive) | 99.6 (inactive)
23 | Nc1nc(N)nc(-c2cc(Cl)ccc2Cl)n1 [Irsogladine] | 105 | 105 | 94.5 (inactive) | 107 (inactive)
24 | CC1OC(Oc2c(-c3cc(O)c(O)c(O)c3)oc3cc(O)cc(O)c3c2=O)C(O)C(O)C1O (stereo not given) [Myricitrin] | 103 | 101 | 94.8 (inactive) | 83.5 (inactive)
25 | CCOC(=O)c1cnc2c(cnn2CC)c1NN=C(C)C [Etazolate] | 102 | 108 | 95.6 (inactive) | 103 (inactive)
